# Laboratory results published in PubChem BioAssay.
# The source made the active and inactive calls.
# Tests used:
# [1] = test system: Plasmodium falciparum Sir2 (PF13_0152, Sir2A); test: Plasmodium falciparum Sir2A binding compounds – biochemical, small-molecule microarray, 635 nm fluorescence, primary screen (AID 1098); settings: fluorescence 635 nm, higher = more signal;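 note: score merges spot fluorescence intensity with its signal-to-noise ratio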
# [2] = probe aDKK1 binding to arrayed compounds – biochemical, biotinylated probe, 635/667 nm fluorescence, primary screen (AID 1099); settings: small-molecule microarray, higher = more signal;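 note: score merges 667nm spot fluorescence with signal to noise across triplicate slides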
# [3] = probe aCHRDL2 binding to arrayed compounds – biochemical, biotinylated probe, 635/667 nm fluorescence, primary screen (AID 1100); settings: small-molecule microarray, higher = more signal
# [4] = change in splice reporter luminescence, either direction, cell-based, HEK293, spliceosome inhibition project, primary screen (AID 1101); settings: HEK293 splicing luciferase reporter, 24 h, higher = more signal, called active from +8 up or from −8 down;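 note: HEK293 cells carrying a splicing-competent luciferase reporter gene; test concentration not given here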
# [5] = target: Fibroblast growth factor 10 (Homo sapiens) (UniProt O15520); test: compounds binding fibroblast growth factor 10 – biochemical, small-molecule microarray, 635 nm fluorescence, primary screen (AID 1102); settings: FGF10 binding, fluorescence 635 nm, higher = more signal
# Chain of Fibroblast growth factor 10 (Homo sapiens) (O15520 whole entry, looked up): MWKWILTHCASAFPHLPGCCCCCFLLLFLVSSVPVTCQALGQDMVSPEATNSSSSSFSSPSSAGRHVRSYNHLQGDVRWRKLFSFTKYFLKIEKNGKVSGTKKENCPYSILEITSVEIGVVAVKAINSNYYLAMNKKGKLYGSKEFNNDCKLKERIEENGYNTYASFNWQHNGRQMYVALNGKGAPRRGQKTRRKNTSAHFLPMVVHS
# [6] = test system: glycogen synthase kinase-3 (GSK3A per assay name; protocol says GSK3B); test: compounds binding glycogen synthase kinase-3 – biochemical, small-molecule microarray, 635 nm fluorescence, GSK3A, primary screen (AID 1103); settings: fluorescence 635 nm, higher = more signal; note: the record names both GSK3A and GSK3B
# [7] = target: Epidermal growth factor receptor (Homo sapiens) (UniProt P00533); test: compounds binding epidermal growth factor receptor – biochemical, small-molecule microarray, 635 nm fluorescence, primary screen (AID 1104); settings: EGFR binding, higher = more signal;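 note: score merges 667 nm emission intensity with spot signal to noise over triplicate slides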
# Chain of Epidermal growth factor receptor (Homo sapiens) (P00533 whole entry, looked up): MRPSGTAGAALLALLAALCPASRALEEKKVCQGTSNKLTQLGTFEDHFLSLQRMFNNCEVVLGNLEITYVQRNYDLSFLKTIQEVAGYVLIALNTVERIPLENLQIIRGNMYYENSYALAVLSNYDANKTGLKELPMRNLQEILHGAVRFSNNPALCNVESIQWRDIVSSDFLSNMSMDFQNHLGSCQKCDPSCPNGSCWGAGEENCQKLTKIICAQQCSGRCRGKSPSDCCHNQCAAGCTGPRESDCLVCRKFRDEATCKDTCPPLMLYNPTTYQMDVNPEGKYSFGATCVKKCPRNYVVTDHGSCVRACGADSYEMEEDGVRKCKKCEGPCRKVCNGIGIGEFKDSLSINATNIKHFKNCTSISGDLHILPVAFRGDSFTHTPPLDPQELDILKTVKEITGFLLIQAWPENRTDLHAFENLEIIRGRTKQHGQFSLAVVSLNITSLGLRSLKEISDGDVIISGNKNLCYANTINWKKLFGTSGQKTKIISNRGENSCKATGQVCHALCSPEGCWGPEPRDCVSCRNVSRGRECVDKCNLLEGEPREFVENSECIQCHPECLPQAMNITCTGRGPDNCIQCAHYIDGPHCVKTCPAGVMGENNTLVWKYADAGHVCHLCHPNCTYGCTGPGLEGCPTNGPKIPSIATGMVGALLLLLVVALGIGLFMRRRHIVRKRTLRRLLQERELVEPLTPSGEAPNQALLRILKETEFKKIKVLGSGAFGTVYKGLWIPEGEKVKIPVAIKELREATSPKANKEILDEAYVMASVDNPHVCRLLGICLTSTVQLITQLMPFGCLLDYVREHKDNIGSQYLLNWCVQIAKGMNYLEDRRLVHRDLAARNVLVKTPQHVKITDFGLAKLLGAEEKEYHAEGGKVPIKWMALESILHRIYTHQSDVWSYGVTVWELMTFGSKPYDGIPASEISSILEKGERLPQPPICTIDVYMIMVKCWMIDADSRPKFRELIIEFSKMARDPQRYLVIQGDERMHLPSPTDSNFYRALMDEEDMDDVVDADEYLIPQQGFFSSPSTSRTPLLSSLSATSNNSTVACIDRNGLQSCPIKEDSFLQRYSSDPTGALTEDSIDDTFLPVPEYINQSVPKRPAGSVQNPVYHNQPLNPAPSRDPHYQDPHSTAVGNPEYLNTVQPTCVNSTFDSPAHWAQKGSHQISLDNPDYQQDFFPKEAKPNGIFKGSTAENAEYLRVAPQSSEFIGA
# [8] = target: Follistatin-related protein 3 (Homo sapiens) (UniProt O95633); test: compounds binding follistatin-related protein 3 – biochemical, small-molecule microarray, 635 nm fluorescence, primary screen (AID 1105); settings: FSTL3 binding, higher = more signal;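 note: score merges emission near 667 nm and signal to noise per printed spot across three slides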
# Chain of Follistatin-related protein 3 (Homo sapiens) (O95633 whole entry, looked up): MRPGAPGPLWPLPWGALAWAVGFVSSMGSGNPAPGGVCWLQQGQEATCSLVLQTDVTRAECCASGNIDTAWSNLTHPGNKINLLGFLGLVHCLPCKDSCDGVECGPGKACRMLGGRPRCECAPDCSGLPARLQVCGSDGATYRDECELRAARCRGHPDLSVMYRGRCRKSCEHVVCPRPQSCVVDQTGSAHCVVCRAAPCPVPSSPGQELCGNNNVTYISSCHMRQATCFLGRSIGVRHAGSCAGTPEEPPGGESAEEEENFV
# [9] = target: Dickkopf-related protein 1 (Homo sapiens) (UniProt O94907); test: small molecules binding DKK1 protein – biochemical, small-molecule microarray, 635 nm fluorescence scan, primary screen (AID 1106); settings: higher = more signal;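 note: score merges emission near 667 nm with signal to noise over three replicate slides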
# Chain of Dickkopf-related protein 1 (Homo sapiens) (O94907 whole entry, looked up): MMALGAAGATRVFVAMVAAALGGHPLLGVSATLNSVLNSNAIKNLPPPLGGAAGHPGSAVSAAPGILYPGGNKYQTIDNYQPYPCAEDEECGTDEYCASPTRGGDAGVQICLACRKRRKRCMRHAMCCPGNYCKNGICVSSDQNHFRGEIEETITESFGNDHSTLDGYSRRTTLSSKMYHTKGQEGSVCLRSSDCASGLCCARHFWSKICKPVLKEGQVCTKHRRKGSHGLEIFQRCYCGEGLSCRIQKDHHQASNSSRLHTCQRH
# [10] = test system: Inhibin beta A chain (activin A); test: small molecules binding activin A – biochemical, small-molecule microarray, 635 nm fluorescence scan, primary screen (AID 1107); settings: INHBA, higher = more signal;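 note: mouse activin A protein probed at 4.33 µg/mL on printed slides; score merges bound-protein fluorescence near 667 nm with spot signal-to-noise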
# [11] = test system: Human papillomavirus type 1a protein E7 (residues 44-93); test: small molecules binding HPV E7 44-93 – biochemical, small-molecule microarray, residues 44-93, 635 nm fluorescence, primary screen (AID 1108); settings: fluorescence 635 nm, higher = more signal;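 note: E7 fragment applied at 1 µg/mL in TBST for 1 h at 4 C; score combines spot fluorescence with its signal to noise ratio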
# [12] = hepatitis C replication reporter changes, two-sided – Huh7 cells, luciferase reporter, HCV replication inhibitor project, primary screen (AID 1109); settings: Huh7 HCV replicon luciferase reporter, 48 h; higher = more signal;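 note: huh7 hepatoma cells harbouring a luciferase neomycin HCV replicon reporter; luciferase luminescence as measure of HCV replicon replication; test concentration not given here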
# [13] = target: Left-right determination factor 2 (Homo sapiens) (UniProt O00292); test: small molecules binding LEFTY2 protein – biochemical, small-molecule microarray, 635 nm fluorescence scan, primary screen (AID 1110); settings: higher = more signal
# Chain of Left-right determination factor 2 (Homo sapiens) (O00292 whole entry, looked up): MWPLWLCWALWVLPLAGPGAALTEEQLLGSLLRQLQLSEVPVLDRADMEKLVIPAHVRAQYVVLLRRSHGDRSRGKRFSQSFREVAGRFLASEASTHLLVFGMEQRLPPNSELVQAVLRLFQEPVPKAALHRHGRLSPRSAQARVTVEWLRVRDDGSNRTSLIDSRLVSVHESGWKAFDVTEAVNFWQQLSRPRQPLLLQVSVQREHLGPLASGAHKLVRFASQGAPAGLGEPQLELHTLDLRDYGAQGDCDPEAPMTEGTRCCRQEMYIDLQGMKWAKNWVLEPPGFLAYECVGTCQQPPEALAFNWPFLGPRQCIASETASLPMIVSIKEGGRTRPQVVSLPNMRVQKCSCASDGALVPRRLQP
# [14] = target: Calmodulin-1 (Homo sapiens) (UniProt P0DP23); test: small molecules binding calmodulin-1 with EGTA – biochemical, small-molecule microarray, Cy5-labelled CALM1, profiling panel (AID 1111); settings: Cy5-CALM1 binding fluorescence, higher = more signal;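 note: labelled calmodulin applied in Tris saline Tween buffer holding calcium plus EGTA and DTT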
# [15] = target: Calmodulin-1 (Homo sapiens) (UniProt P0DP23); test: small molecules binding Ca-loaded calmodulin-1 – biochemical, small-molecule microarray, Cy5-labelled CALM1, plus calcium, artefact control for SMM control-protein annotation, profiling panel (AID 1112); settings: Cy5-CALM1 binding fluorescence, higher = more signal;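 note: score merges spot fluorescence with signal to noise from triplicate slides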
# [16] = probe aWnt5a binding to arrayed compounds – biochemical, biotinylated probe, 635/667 nm fluorescence, primary screen (AID 1113); settings: small-molecule microarray, higher = more signal;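 note: score merges 667 nm fluorescence intensity with signal-to-noise per printed feature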
# [17] = probe aShh binding to arrayed compounds – biochemical, biotinylated probe, 635/667 nm fluorescence, primary screen (AID 1114); settings: small-molecule microarray, higher = more signal;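 note: probe is biotin-labelled aShh protein from a stem cell growth factor screen; measures binding of labelled protein to compounds printed on the slide; score merges feature fluorescence at 667 nm with signal-to-noise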
# [18] = probe aNog binding to arrayed compounds – biochemical, biotinylated probe, 635/667 nm fluorescence, primary screen (AID 1115); settings: small-molecule microarray, higher = more signal;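 note: probe is biotinylated aNog protein used at 0.15 µg/mL for 1 h at 4 C; z-score combines 667 nm fluorescence of each spot with its signal to noise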
# [19] = target: Torsin-1A-interacting protein 1 (Homo sapiens) (UniProt Q5JTV8); test: compound microarray binding of lysate hLAP1 – cell lysate, small-molecule microarray, COS7 lysate, 635/667 nm fluorescence, primary screen (AID 1116); settings: 635 nm fluorescence, higher = more signal
# Chain of Torsin-1A-interacting protein 1 (Homo sapiens) (Q5JTV8 whole entry, looked up): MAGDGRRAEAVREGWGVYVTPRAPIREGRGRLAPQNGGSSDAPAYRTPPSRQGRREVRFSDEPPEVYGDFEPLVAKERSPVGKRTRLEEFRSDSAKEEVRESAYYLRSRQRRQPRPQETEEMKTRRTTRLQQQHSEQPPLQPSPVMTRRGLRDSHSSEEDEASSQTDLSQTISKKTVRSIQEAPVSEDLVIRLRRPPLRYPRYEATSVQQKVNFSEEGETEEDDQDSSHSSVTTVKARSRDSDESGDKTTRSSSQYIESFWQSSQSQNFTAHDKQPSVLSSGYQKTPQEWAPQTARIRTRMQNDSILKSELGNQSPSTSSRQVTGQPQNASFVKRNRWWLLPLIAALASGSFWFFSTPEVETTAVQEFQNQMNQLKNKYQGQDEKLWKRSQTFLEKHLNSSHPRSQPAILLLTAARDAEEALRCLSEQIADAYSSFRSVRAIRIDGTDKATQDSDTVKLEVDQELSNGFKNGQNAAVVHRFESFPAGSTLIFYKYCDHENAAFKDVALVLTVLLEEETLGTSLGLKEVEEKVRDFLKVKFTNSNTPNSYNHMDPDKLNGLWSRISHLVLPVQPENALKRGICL
# [20] = target: Alpha-bungarotoxin (Bungarus multicinctus) (UniProt P60615); test: compounds binding labelled alpha-BTX control protein – biochemical, small-molecule microarray, Alexa647 label, 635/667 nm fluorescence, artefact control for SMM control protein annotation, profiling panel (AID 1117); settings: alpha-BTX-A647 binding fluorescence, higher = more signal
# Chain of Alpha-bungarotoxin (Bungarus multicinctus) (P60615 whole entry, looked up): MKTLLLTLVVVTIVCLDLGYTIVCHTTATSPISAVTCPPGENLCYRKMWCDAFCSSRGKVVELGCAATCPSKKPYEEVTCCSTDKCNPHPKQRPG
Compound,composite z-score [1],composite z-score [2],composite z-score [3],z-score [4],composite z-score [5],composite z-score [6],composite z-score [7],composite z-score [8],composite z-score [9],composite z-score [10],composite z-score [11],z-score [12],composite z-score [13],composite z-score [14],composite z-score [15],composite z-score [16],composite z-score [17],composite z-score [18],composite z-score [19],composite z-score [20]
CN(C)CCCC[C@@H]1NC(=O)[C@@H]2C[C@H](C(=O)NCCCCCNC(=O)CS)[C@H](c3cccc(OCCO)c3)N2C1=O,1.72,-0.08,-0.305,-3.22 (inactive),0.551,0.684,0.35,0.356,1.08,0.995,-0.0825,1.94,1,0.497,0.843,-0.034,0.213,-0.255,-0.304,0.4
C=CCN1C(=O)[C@]2(O[C@H](CCn3cc([C@H](O)c4ccccc4)nn3)[C@@H]([Si](C)(C)c3ccc(OC)cc3)[C@@H]2C)c2cc(N3CCOC3=O)ccc21,0.147,-0.228,0.0778,-2.35 (inactive),-0.57,0.387,-0.754,-0.577,-0.272,0.147,0.724,-3.64,-0.69,-0.169,-0.367,-0.16,-0.043,-0.176,0.525,0.479
COC(=O)C(CC#Cc1ccc2c(c1)[C@]1(C(=O)N2)[C@H](c2ccccc2OCCO)N2[C@H](c3ccccc3)[C@H](c3ccccc3)OC(=O)[C@H]2[C@@H]1C(=O)N1CCCCCCC1)C(=O)OC,2.12,3.07,1.7,-1.09 (inactive),1.55,1.47,1.91,1.77,2.52,1.79,1.48,-1.95,1.73,3.07,1.76,1.46,2.72,3.54,5.82,3.89
C=C[C@H](OC)[C@@H](OC(=O)Nc1ccc(OC)cc1)c1ccc(OC)c(O)c1,0.29,-0.387,0.703,-1.48 (inactive),-0.971,-0.761,-1.91,-1.18,-1.61,-0.385,-1.51,0.369,-1.63,-1.07,-0.137,-0.202,0.0062,-0.358,-0.557,-2.08
CC(C)N1CC=CC23O[C@@H]4/C=C\CCCOC(=O)C4[C@H]2C(=O)N(CCCO)[C@@H]3C1=O (stereo not given in full),2.12,-0.201,0.787,0.073 (inactive),-0.352,-0.762,-1.64,-1.07,-1,0.967,-0.0197,-0.597,-1.83,-0.311,0.412,-0.14,-0.0959,0.0824,-0.0239,-2.18
CC(=O)NCCCC[C@@H]1NC(=O)[C@@H]2C[C@H](C(=O)O)[C@H](c3cccc(OCCO)c3)N2C1=O,1.25,-0.018,-0.37,-0.877 (inactive),1.13,1.21,0.782,0.787,1.21,-0.456,0.952,0.436,1.46,-0.188,-0.789,-0.0403,-0.0626,-0.37,0.947,1.03
CC(C)(C)OC(=O)CC[C@@]1(C(=O)N2CCOCC2)N=C(c2ccc(OCCCO)cc2)O[C@@H]1c1ccccc1,1.12,1.33,1.36,-1.17 (inactive),0.728,0.943,-0.384,-0.462,-0.607,0.743,0.358,-0.0126,-0.26,2.08,1.31,-0.0403,0.798,1.4,3.32,2.06
C=CCNC(=O)[C@@H]1[C@H]2C(=O)O[C@H](c3ccccc3)[C@H](c3ccccc3)N2[C@H](c2ccc(O)cc2)[C@@]12C(=O)Nc1ccc(C#Cc3ccc(OC)cc3)cc12,0.775,0.74,0.273,-0.934 (inactive),0.564,1.26,0.312,0.961,0.389,0.311,0.927,-2.67,0.239,1.61,0.941,-0.0236,1.03,-0.274,1.02,2.75
CCOC(=O)C[C@H]1[C@H](OC(=O)c2ccc(-c3ccccc3)cc2)[C@@H](NC(=O)C2CCCCC2)c2cc(OCCCO)ccc2N1C(=O)c1ccc2ccccc2n1,0.13,0.414,0.111,-1.65 (inactive),0.651,0.708,0.0502,0.392,1.12,-0.167,1.19,-0.241,0.197,1.24,0.854,0.0102,-0.0133,0.037,0.729,0.608
COc1ccc([Si](C)(C)[C@H]2[C@H](CC(=O)N(CCO)Cc3ccccc3)O[C@@]3(C(=O)N(Cc4ccc(N5CCOC5=O)cc4)c4ccccc43)[C@@H]2C)cc1,0.614,0.0402,0.32,-1.56 (inactive),0.286,-0.137,0.109,0.276,0.512,0.6,0.162,-2.94,0.23,0.228,0.342,-0.0944,0.493,0.473,0.639,1.02
C=CCNC(=O)[C@@H]1[C@H]2C(=O)O[C@H](c3ccccc3)[C@H](c3ccccc3)N2[C@H](c2ccc(O)cc2)[C@@]12C(=O)Nc1ccccc12,0.442,-0.0741,0.363,0.633 (inactive),0.237,-0.608,-1.14,0.133,0.131,-0.287,0.197,-0.603,-1.01,0.439,0.259,-0.0758,0.0756,0.955,-0.0205,1.33
